This is an account of results in ChEMBL document CHEMBL3988442, “University of Dundee, Small-Polar-MMV Screening Library” (2021).

This assay concerns the target AMP-activated protein kinase, AMPK (Homo sapiens) (UniProt P54646+O43741+P54619+Q9UGJ0+Q9Y478+Q13131+Q9UGI9). Put plainly: AMP-dependent Kinase enzyme assay. An in vitro enzyme assay that detects ADP turnover that is directly proportional to AMPK activity. This uses naive AMPK that is activated during the assay with MK-8722. It counts as functional. Further details: scale not given: direction of the effect not stated beside the values. The following applies: 30 µM.

Consider `CCn1cnnc1CNC(=O)c1ccc(Br)cc1F`, for which the Percent Effect was -10.5%.
With `CC(C)c1cc(C(=O)NCCc2nc(-c3ccncc3)n[nH]2)[nH]n1` the figure was 39.1%.
As for `Cn1ccnc1-c1cnn(CC(=O)Nc2ccnn2C)c1`, the Percent Effect is -2.32%.
The value for `COc1ccc(F)c(-c2cc(C(=O)NC3CC3)ccn2)c1` was -7.5%.
With `CCN(CC)S(=O)(=O)c1cc(Br)ccc1OC` the figure was -4.57%; with `CCn1cc(CN2CCC(c3ncc(Cl)cc3S(C)(=O)=O)CC2)c(C)n1`, 4.95%; with `COC(=O)NCC(=O)N1CCC(c2cc3ccccc3[nH]2)CC1`, 6.03%.
The value for `O=C(CCC1CCCC1)N1C[C@H]2CC[C@@H]1CN(Cc1ccncc1)C2` was 6.08%; that for `CCC(NCCn1cccn1)C(=O)Nc1cc(C)on1` (stereo unspecified) was 2.9%; that for `CS(=O)(=O)N1CC[C@]2(O)CCN(c3cc(C#N)ccn3)C[C@@H]2C1` was -6.37%.
Turning to `c1ccc(CCN2CCC(OCC3CCCCO3)CC2)nc1` (stereo unspecified), the Percent Effect was 11.2%.
Regarding `FC(F)(F)Oc1ccc(CN2CCCC(n3cncn3)C2)cc1` (stereo unspecified), the Percent Effect was 3.31%.
The value for `Cc1cccc(COc2ccc(C(C)NC(=O)CNC(N)=O)cc2)c1` (stereo unspecified) was 1.42%.
With `CC(OCC1CC1)C(=O)Nc1nccn1Cc1ccccc1` (stereo unspecified), the Percent Effect turned out to be 5.4%.
For the compound `CC(C)Cc1ncc2c(n1)CN(c1cc(NCCO)nc(N)n1)C2`, the Percent Effect is -165%.
The value for `NC(=O)c1cccc(-c2cnc(C3CCCNC3)cn2)c1` (stereo unspecified) was 12.6%; that for `COC(=O)C(NC(=O)c1cc(F)cc(F)c1)c1cccnc1` (stereo unspecified) was 2.18%; that for `CNC(=O)c1cn2cc(-c3ccccc3Cl)n(CC=C(C)C)c(=O)c2n1` was 3.23%.
With `CCC1(CC)CC(=O)N(CC(O)c2ccc(Cl)cc2)C1=O` (stereo unspecified), the Percent Effect was 7.86%.
With `O=C(c1nc(=O)[nH]c2ccccc12)N1CCCC(CC2CC2)(C(=O)O)C1` (stereo unspecified) the figure was -0.821%; with `Cc1nn(-c2ccccc2)c2nc(C(C)(C)CN3CCN(C)CC3)[nH]c12`, 9.98%.
The value for `CCCC(=O)NC1CCCN(c2nc3ccccc3cc2CO)C1` (stereo unspecified) was 6.66%.
The value for `COc1ccc(Cl)cc1C(=O)NCc1cnn(C)c1C` was 7.53%; that for `CSc1nccc(N2CCC(NCc3nc(C)cc(C)n3)CC2)n1` was 7.66%.
Take `O=C(Nc1ccc(Br)cc1F)c1ccc(N2CCOCC2)nn1`: the Percent Effect is -1.73%.
The value for `CCc1cc(NCCCNS(C)(=O)=O)nc(-c2ccncc2)n1` was -3.23%; that for `Cc1cc(C)nc(N2CCCC(C)(c3[nH]ncc3C(=O)N(C)C)C2)n1` (stereo unspecified) was 4.6%; that for `COCCn1ccnc1C1CCN(C(=O)CSc2nnc(C)s2)CC1` was 7.22%.
In the case of `CN1CCC(c2n[nH]c(=O)n2-c2cccc(Cl)c2)CC1`, the Percent Effect worked out at 65.1%.
With `COc1ccccc1N1CCCC(NC(=O)Nc2cccnc2)C1` (stereo unspecified) the figure was -1.53%.
Regarding `O=C(c1cncc(NCC2COc3ccccc3C2)n1)N1CCCC1` (stereo unspecified), the Percent Effect was determined as 8.04%.
With `Cc1cc(C)cc(NCCC(=O)NCc2cccnc2N(C)C)c1` the figure was -2.62%; with `CN(C)c1ccc(C(=O)N(Cc2ccncc2)CC2CCCO2)nn1` (stereo unspecified), -3.6%; with `CC(C)C1CCCN1C(=O)Nc1ccc(=O)n(C)c1` (stereo unspecified), 56.6%.
As for `CN(C)Cc1cccc(-c2cccnc2C(=O)NCC2CC2)c1`, the Percent Effect worked out at 20.3%.
The value for `CCN(Cc1cnn(CC)c1)Cc1c(Cl)cncc1Cl` was 6.24%.
